Only some compounds are listed: those with a hit (about 5.9% of all), similar ones and a draw of the others.
GLP1R ag = qHTS of GLP-1 Receptor Agonists; Glucagon-like peptide 1 receptor (Homo sapiens), P43220; HEK293 GLP-1R CRE-luciferase, luminescence, 4-6 h; cells express a hypersensitive GLP-1R form; Potency, µM (top dose mostly 45.6 µM), for the others: top-dose activation, usual class: activators; 380,000 compounds, 0.007% hits; AID 624172, 2012; note: % of control where 0% means no effect
GLP1R cytotox = qHTS of GLP-1 Receptor Inverse Agonists: Cytotox Screen. HEK293 cAMP-luciferase reporter cells, luminescence, 24 h. Potency, µM (highest dose often 38.3 µM), without a hit: at the top dose activity change, negative = inhibition, usual class: inhibitors. 410,000 compounds, 0.13% hits;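 note: loss of luciferase light is scored as toxicity; % is set by controls: 0 for no effect and ±100 for the full control effect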
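Here, cytotoxicity is scored as loss of luminescence. The MLSMR collection was tested on cells seeded in medium containing 10% Nu serum, with a 24 hr compound exposure preceded by 12 hours of culture.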
RORgamma inh = qHTS for inhibitors of ROR gamma transcriptional activity. Potency, µM (titrated, usually from 53.6 µM), inactives show at the top dose activity change, negative = inhibition, most hits filed as inhibitors. Drosophila S2 Gal4-RORgamma UAS-luciferase reporter, 20 h. AID 2551, 2010. Nuclear receptor ROR-gamma (Mus musculus), P51450. 310,000 compounds, 5.4% hits; note: % is set by controls: 0 for no effect and ±100 for the full control effect; nearly all actives have a fitted effect of over 60% in size
Target sequence (P51450 whole entry, looked up, the tested form may be a part): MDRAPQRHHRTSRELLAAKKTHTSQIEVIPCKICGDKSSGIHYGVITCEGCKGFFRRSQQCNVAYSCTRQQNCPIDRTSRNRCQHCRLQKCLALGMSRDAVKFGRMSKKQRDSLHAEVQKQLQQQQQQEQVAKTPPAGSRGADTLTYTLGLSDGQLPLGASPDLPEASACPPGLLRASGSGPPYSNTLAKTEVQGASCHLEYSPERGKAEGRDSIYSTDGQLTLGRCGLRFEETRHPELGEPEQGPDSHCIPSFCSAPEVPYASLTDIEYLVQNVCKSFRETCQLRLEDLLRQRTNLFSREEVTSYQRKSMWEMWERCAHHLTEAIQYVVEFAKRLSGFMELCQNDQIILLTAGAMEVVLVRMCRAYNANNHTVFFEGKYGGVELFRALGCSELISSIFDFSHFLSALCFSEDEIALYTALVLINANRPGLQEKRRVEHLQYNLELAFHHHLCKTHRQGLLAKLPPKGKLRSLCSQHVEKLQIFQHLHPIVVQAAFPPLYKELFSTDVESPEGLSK
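Read-out: Photinus luciferase luminescence; inhibitors lower reporter signal. Insect Schneider cells with Gal4-ROR gamma fusion under metallothionein promoter, UAS reporter; 700 uM final copper sulfate induction, 20 hr, ambient temperature.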
VP16 counter = VP16 counterscreen qHTS for inhibitors of ROR gamma transcriptional activity | Drosophila S2 Gal4-VP16 UAS-luciferase, luminescence, 20 h | Potency, µM (doses to about 53.6 µM), for inactives: at the highest dose activity, negative = inhibition, most hits filed as inhibitors | 310,000 compounds, 3.5% hits | AID 2546, 2010;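 note: Gal4-VP16 expression switched on by copper sulfate through the metallothionein promoter; % is set by controls: 0 for no effect and ±100 for the full control effect; nearly all actives have a fitted effect of over 50% in size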
GLP1R inv ag = qHTS of GLP-1 Receptor Inverse Agonists (Inhibition Mode); AID 624417, 2012; 410,000 compounds, 1.6% hits; HEK293 GLP-1R CRE-luciferase, luminescence, 24 h; GLP-1R form is constitutively active; Potency, µM (highest dose often 38.3 µM), for the others: at the top dose activity change, negative = inhibition, actives largely listed as inhibitors; Glucagon-like peptide 1 receptor (Homo sapiens), P43220; note: % is set by controls: 0 for no effect and ±100 for the full control effect; nearly all actives have a fitted effect of over 55% in size
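HEK293 cells stably co-expressing constitutively active GLP-1R and a cAMP-responsive luciferase reporter were seeded in DMEM with 10% Nu serum, given compounds after 12 h, and incubated 24 h at 37 deg C. Luminescence was then read.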
* hit, by the source's call; u = inconclusive; x = no result given. Calls come from the whole dose curve; as a rule, active = well fitted curve in the direction sought with a large enough effect; inconclusive = small, poorly fitted or top-dose-only effect, or another doubt; inactive = no such curve, though single readings can be large; an effect the other way counts as inactive or inconclusive. Potency is the fitted concentration of half-maximal effect.

SMILES	GLP1R ag	GLP1R cytotox	RORgamma inh	VP16 counter	GLP1R inv ag
CCOc1ccc(S(=O)(=O)N2CCC(c3ccncc3)CC2)cc1	x	-1.2%	x	x	-12.4%
Oc1ccc2ccccc2c1/C=N/Nc1nnc(-c2ncc[nH]2)c2ccccc12	2.8%	-3.5%	0.251µM*	0.251µM*	-18.3%
O=C(N/N=C\C=C\c1ccco1)c1cc(-c2ccc3ccccc3c2)n[nH]1	-6.5%	-41.0%	2.24µM*	1µM*	-7.0%
CCCN(CCC)Cc1c(C(=O)N/N=C/c2cccs2)nnn1-c1nonc1N	7.5%	-6.6%	12.6µM*	u	u
CCOCCCNC(=O)C1CCC(CNS(=O)(=O)c2ccc(NC(C)=O)cc2)CC1 (configuration not stated)	x	-10.9%	x	x	17.2%
Cc1ccc(/C=N/n2c(-c3cccnc3)n[nH]c2=S)s1	0.1%	-23.3%	7.08µM*	u	0.6%
COc1ccc(OC)c(NC(=O)C(=O)NNC(=O)C23CC4CC(CC(C4)C2)C3)c1	-1.5%	-3.6%	2.51µM*	u	u
CCC1CCCCN1CCCNC(=O)C1CCN(Cc2nc(-c3ccc(Cl)cc3)oc2C)CC1 (configuration not stated)	-6.7%	5.01µM*	-11.5%	-12.0%	12.6µM*
COc1cc(NC(=O)c2ccc(C(=O)Nc3cc(OC)c(Cl)cc3OC)cc2)c(OC)cc1Cl	x	0.6%	x	x	-5.5%
COc1ccc(OC)c(NC(=O)CSc2nnc3ccc4ccccc4n23)c1	x	-10.6%	x	x	11.8%
Cc1ccccc1C(=O)Nc1nnc(SC(C)C)s1	-5.9%	3.5%	2.51µM*	-0.4%	-15.6%
COc1ccc(/C=C/C(=O)c2ccc(O)cc2O)cc1OC	x	x	2µM*	u	x
COc1ccc(C2C=C(c3ccc(Cl)cc3)Nc3nc(-c4ccc(Cl)cc4)nn32)cc1 (configuration not stated)	x	72.9%	x	x	u
COc1cc([C@H]2c3[nH]c4ccccc4c3C[C@H]3C(=O)N4[C@@H](c5cc(OC)c(OC)c(OC)c5)c5[nH]c6ccccc6c5C[C@H]4C(=O)N23)cc(OC)c1OC	-2.7%	-82.8%	u	10µM*	10µM*
O=C(c1ccncc1)N(Cc1ccccc1)Cc1nc2ccccc2c(=O)[nH]1	-0.6%	-10.2%	u	-6.1%	10.1%
CCOC(=O)c1cccc(NC(=O)CCn2c(-c3ccc(F)cc3)cc(C(=O)OCC)c2C)c1	x	-1.3%	x	x	10µM*
COC(=O)/C(=C/c1c[nH]c2ccccc12)[N+](=O)[O-]	-1.0%	5.8%	u	20µM*	14.3%
CCOC(=O)c1ccc(NC(=O)CCc2c(C)nc3c(c(C)nn3C(C)(C)C)c2C)cc1	-6.4%	-21.5%	x	x	7.94µM*
COc1cccc(-n2ccnc2SCC(=O)Nc2c(C)cc(C)cc2C)c1	x	-4.1%	x	x	u
COc1ccc(Cc2nnc(SCC(=O)NCc3ccco3)o2)cc1	-11.1%	-8.6%	6.0%	u	-1.8%
Cc1ccccc1C(=O)NC(=S)Nc1ccc(S(=O)(=O)N2CCOCC2)cc1	15.6%	4.0%	20µM*	17.8µM*	-0.7%
CCOC(=O)c1oc2cc(C)cc(C)c2c1C	-1.1%	3.6%	u	13.2%	-1.8%
COc1cccc(/C=N/Nc2nc(C)cc(=O)[nH]2)c1OC	3.9%	u	-2.8%	-5.2%	3.7%
Cc1c(CCC(=O)NCCCn2ccnc2)c(=O)oc2cc3oc4c(c3cc12)CCCC4	3.7%	-1.8%	1.26µM*	15.8µM*	2.1%
COc1ccccc1C=NN=C(NN=Cc1ccccc1OC)NN=Cc1ccccc1OC	-7.4%	5.01µM*	x	x	2.24µM*
Cc1ccccc1N(C(=O)c1snc(C(N)=O)c1N)C(C(=O)NC1CCCCC1)c1ccc(O)cc1 (configuration not stated)	5.7%	-18.7%	8.7%	-4.0%	u
COc1ccc(Cc2nnc(SCC(=O)NCC3CCCO3)o2)cc1 (configuration not stated)	6.8%	4.0%	22.8%	9.2%	-2.0%

Screening data deposited in PubChem by National Center for Advancing Translational Sciences (NCATS).
